Results on six compounds are retold here after PubChem BioAssay (NCATS).

Holding throughout (experiment): qHTS profiling for inhibitors of Plasmodium falciparum proliferation (AID 504749); note: nearly all actives have a fitted effect of over 60% in size
Conditions in all cases: P. falciparum in erythrocytes, SYBR Green DNA, 72 h; series mostly up to 28.7 µM
On the technique in general: In qHTS, concentration-response curves come from the screen itself.

One experiment relates to CP194. In short, it runs like this:
(§1)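 Fluorescence of SYBR Green-bound parasite DNA, read at 485/535 nm, served as the growth measure. Infected erythrocytes were cultured with compound 72 h; artemisinin (0.29 uM) and DMSO wells defined the normalization range.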

A further experiment concerns CP201. Put shortly: as §1
The next experiment deals with CP211. In short, it runs like this: as §1
In the next experiment the test system is CP215. Put shortly:
as §1

The subject of the next experiment is CP217. In short, it runs like this:
as §1

Another experiment relates to CP237. In short, it runs like this: as §1
In the next experiment the test system is CP238. In short, it runs like this:
as §1

The next experiment has as its system CP250. In short, it runs like this:
as §1

A further experiment relates to CP252. In short, it runs like this: as §1
The next experiment has as its system CP256. Put shortly:
as §1

A further experiment concerns CP260. In short, it runs like this: as §1
The test system of the next experiment is CP262. In short, it runs like this: as §1
In the next experiment the test system is CP265. In short, it runs like this: as §1
For another experiment, the system named is CP268. Put shortly: as §1
In the next experiment the test system is CP286. Put shortly:
as §1

A further experiment deals with CP266. In short, it runs like this: as §1
The test system of another experiment is CP203. Put shortly:
as §1

For a further experiment, the system named is CP291. In short, it runs like this:
as §1

Another experiment concerns CP269. In short, it runs like this: as §1
Another experiment relates to CP247. In short, it runs like this:
as §1

The structures appear in SMILES notation. Inconclusive results are not listed. Activity calls are given as the source filed them. Calls come from the whole dose curve; as a rule, active = well fitted inhibition curve with a large enough effect; inconclusive = small, poorly fitted or top-dose-only effect; inactive = flat fitted curve, though single readings scatter.
Potency is the fitted concentration of half-maximal effect.

Turning to `CC(C)OC(=O)Nc1ccc2nc(-c3cscn3)[nH]c2c1`, the Potency entry with CP194, with CP201, in the experiment on CP211, with CP215, in the experiment with CP217 and with CP237 was “inactive” each time. The Potency result with CP238, with CP250, in the experiment with CP252, with CP256, in the experiment with CP260 and in the experiment on CP262 was “inactive” throughout. In addition, the Potency result with CP265, in the experiment with CP268 and in the experiment with CP286 was “inactive” in each case.
Turning to `CCCCCCCCCCCCCCCCOCCOCCOCCOCCOCCOCCOCCOCCOCCOCCOCCOCCOCCOCCOCCOCCOCCOCCOCCOCCO`, the Potency was 7.08 µM (active) in the experiment on CP237 and 11.2 µM (active) with CP260. Moreover, the Potency result with CP262 and with CP266 was “inactive” in each case.
Regarding `NC(N)=NCC1COc2ccccc2O1` (stereo not given), the Potency result with CP201, with CP203, in the experiment with CP217, in the experiment on CP237, with CP238 and in the experiment with CP250 was “inactive” in each case. Further, the Potency entry with CP252, in the experiment with CP265 and in the experiment with CP291 was “inactive” each time.
Consider `CCN(CC)CCOC(=O)c1cccnc1`, for which the Potency entry with CP194, in the experiment with CP203, in the experiment on CP211, with CP215, in the experiment on CP217 and with CP252 was “inactive” throughout. In addition, the Potency entry in the experiment with CP256, in the experiment on CP260, in the experiment with CP262, with CP265, with CP266 and with CP268 was “inactive” in each case. The Potency entry in the experiment on CP269, in the experiment with CP286 and in the experiment on CP291 was “inactive” throughout.
`O=C(OCc1ccccc1)c1cccnc1`: the Potency result in the experiment on CP201, in the experiment on CP203, with CP211, in the experiment with CP217, in the experiment with CP237 and in the experiment with CP238 was “inactive” each time. The Potency result with CP247, in the experiment with CP250, in the experiment on CP252, in the experiment with CP262, with CP265 and with CP266 was “inactive” each time. Further, the Potency entry in the experiment with CP268, with CP269 and in the experiment on CP291 was “inactive” each time.
On to `CC(CN(C)C)CN1c2ccccc2Sc2ccc(C(F)(F)F)cc21` (stereo not given), for which the Potency result in the experiment on CP266 is “inactive”. The Potency in the experiment on CP286 was 11.2 µM (active).
